Test results reported in PubChem BioAssay (Tox21).
Results filed as inconclusive are left out. The source made the active and inactive calls. Unless noted, the call rests on the fitted dose curve; in most records, active means well fitted curve in the direction sought with a large enough effect in the repeat runs; inconclusive means weak or mixed curves; inactive means no such curve, though single readings can be large; an effect the other way counts as inactive or inconclusive.

Legend:
[1] = qHTS assay for small molecule agonists of the p53 signaling pathway (AID 651631; calls by dose curve; further: nearly all actives have a fitted effect of over 15% in size)
How it was run: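 Read-out is beta-lactamase FRET fluorescence measured 2 h after substrate addition at room temperature, in HCT-116 cells with a p53 response element-driven reporter exposed to compounds for 16 h at 37 °C.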

[2] = qHTS assay for small molecules that induce genotoxicity in human embryonic kidney cells expressing luciferase-tagged ATAD5 (AID 651632); further: nearly all actives have a fitted effect of over 15% in size
How it was run: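 Reporter cells (HEK293T) express luciferase-tagged ATAD5, a protein that accumulates after DNA damage. Treat 16 hr at 37C/5% CO2, add Amplite, wait 30 min at RT, and read luminescence.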

[3] = qHTS assay for small molecule agonists of the p53 signaling pathway - cell viability (AID 651633; calls by dose curve;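 further: p53RE-bla HCT reporter cells with a stable beta-lactamase p53 reporter; series mostly up to about 83 µM; nearly all actives have a fitted effect of over 30% in size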)
How it was run: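 Viability counter-read: CellTiter-Glo luminescence (30 min, room temperature) in the same p53RE-bla plates. These plates had been exposed to compounds for 16 h at 37 C.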

[4] = qHTS assay for small molecules that induce genotoxicity in human embryonic kidney cells expressing luciferase-tagged ATAD5 - cell viability (AID 651634; calls by dose curve; further: nearly all actives have a fitted effect of over 25% in size)
How it was run: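 Seeding of 2,000 HEK293T ATAD5-luciferase cells per well preceded pin-tool compound transfer. Plates sat 15.5 hr at 37C under 5% CO2, then fluorescence was read after 30 min with CellTiter-Fluor.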

[5] = qHTS assay for small molecule disruptors of the mitochondrial membrane potential - cell viability (AID 720634; calls by dose curve;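 further: human HepG2 liver cancer cells; series mostly up to about 83 µM; nearly all actives have a fitted effect of over 20% in size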)
How it was run: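 Measuring cytotoxicity alongside mitochondrial potential, the screen quantified ATP by luminescence in HepG2 cells after 1 hr compound incubation and a 30 min room-temperature CellTiter-Glo step.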

[6] = qHTS assay to test for compound auto fluorescence at 590 nm (red) in HepG2 cells (AID 720674)
How it was run: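 1 hr compound incubation on HepG2 cells, 37 C, 5% CO2; plate read ex 540 nm / em 590 nm; intensities reported as Rose Bengal sodium equivalents.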

[7] = qHTS assay to test for compound auto fluorescence at 535 nm (green) in HepG2 cells (AID 720675)
[8] = qHTS assay to test for compound auto fluorescence at 460 nm (blue) in HEK293 cells (AID 720678)
How it was run: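 Measured: blue fluorescence (Ex 405/Em 460 nm) of compound-treated HEK293 cells, incubated overnight at 37C with 5% CO2 and scaled to triamterene equivalents.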

[9] = qHTS assay to test for compound auto fluorescence at 590 nm (red) in HEK293 cells (AID 720679)
How it was run: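 Using HEK293 cells at 2,000 per well, the screen added 23 nL of each compound after cell attachment and incubated overnight (37C, 5% CO2). The plate reader then captured red-label fluorescence, Ex/Em 540/590nm.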

[10] = qHTS assay to test for compound auto fluorescence at 535 nm (green) in HEK293 cells (AID 720680)
[11] = qHTS assay to test for compound auto fluorescence at 460 nm (blue) in HEK293 cell free culture (AID 720681)
How it was run: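 Blue fluorescence (Ex 405/Em 460 nm, triamterene-equivalent) was read immediately after pin transfer of compound or DMSO into medium (DMEM, 10% FBS) without cells.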

[12] = qHTS assay to test for compound auto fluorescence at 535 nm (green) in HEK293 cell free culture (AID 720682)
How it was run: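 Fluorescein serves as the green reference fluorophore; each compound's intrinsic emission at 535 nm (excitation 485 nm) is reported as an equivalent amount of that dye, measured in serum-containing DMEM without cells.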

[13] = qHTS assay to test for compound auto fluorescence at 590 nm (red) in HepG2 cell free culture (AID 720684)
How it was run: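 Steps: dispense MEM/10% FBS medium, no cells; pin compound or DMSO vehicle; read red channel, Ex/Em 540/590 nm. Output given as Rose Bengal sodium equivalents.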

[14] = qHTS assay to test for compound auto fluorescence at 460 nm (blue) in HepG2 cell free culture (AID 720685)
How it was run: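 Compound (23 nL) or DMSO pinned into cell-free MEM with 10% FBS; blue fluorescence read at 405/460 nm excitation/emission, expressed as auto-fluorescence equivalency to triamterene.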

[15] = qHTS assay to test for compound auto fluorescence at 535 nm (green) in HepG2 cell free culture (AID 720686)
[16] = qHTS assay to test for compound auto fluorescence at 460 nm (blue) in HepG2 cells (AID 720687)
How it was run: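 Blue-channel autofluorescence (Ex/Em 405/460 nm, triamterene-equivalent) was measured after 1 hr compound exposure at 37 C, 5% CO2. Cells were HepG2, plated overnight at 37 C in MEM plus 10% FBS.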

[17] = qHTS assay to identify small molecule antagonists of the glucocorticoid receptor (GR) signaling pathway - cell viability counter screen (AID 720693); further: nearly all actives have a fitted effect of over 55% in size
[18] = qHTS assay for identifying genotoxic compounds that show differential cytotoxicity against isogenic chicken DT40 cell lines with known DNA damage response pathways - wild type cell line (AID 743012); further: potency means the concentration at half of the fitted maximal effect; nearly all actives have a fitted effect of over 60% in size
How it was run: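 Using parental DT40 (300 cells/well), compounds delivered in DMSO incubate 40 h at 37 C/5% CO2. CellTiter-Glo reagent then stands 30 min at room temperature, and luminescence gives cell viability.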

[19] = qHTS assay for identifying genotoxic compounds that show differential cytotoxicity against isogenic chicken DT40 cell lines with known DNA damage response pathways - Rev3 mutant cell line (AID 743014); further: potency means the concentration at half of the fitted maximal effect; nearly all actives have a fitted effect of over 55% in size
[20] = qHTS assay for identifying genotoxic compounds that show differential cytotoxicity against isogenic chicken DT40 cell lines with known DNA damage response pathways - Rad54/Ku70 mutant cell line (AID 743015); further: potency means the concentration at half of the fitted maximal effect; nearly all actives have a fitted effect of over 60% in size
[21] = qHTS assay to identify small molecule antagonists of the androgen receptor (AR) signaling pathway - cell viability counter screen (AID 743033; further: nearly all actives have a fitted effect of over 45% in size)
[22] = qHTS assay to identify small molecule antagonists of the androgen receptor (AR) signaling pathway using the MDA cell line - cell viability counter screen (AID 743041; further: nearly all actives have a fitted effect of over 45% in size)
How it was run: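 Cells were plated at 3,000 per well and left 5 h. Compounds in DMSO were then pinned in, followed by R1881. After 16 h at 37C, CellTiter-Fluor fluorescence gave viability.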

[23] = qHTS assay to identify small molecule antagonists of the thyroid receptor (TR) signaling pathway - cell viability counter screen (AID 743064); further: nearly all actives have a fitted effect of over 50% in size; further: potency means the concentration at half of the fitted maximal effect
How it was run: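 Fluorescence from CellTiter-Fluor, added after 23.5 h exposure at 37 °C, reported viability of GH3.TRE-Luc cells co-treated with compound and 1 nM T3. Measured in the same wells as the luciferase TR readout.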

[24] = qHTS assay to identify small molecule antagonists of the thyroid receptor (TR) signaling pathway (AID 743065); further: potency means the concentration at half of the fitted maximal effect; nearly all actives have a fitted effect of over 55% in size
How it was run: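 Antagonism measured as loss of luciferase signal in GH3 cells stably carrying a TRE-luciferase reporter, co-treated with compound and T3 (1 nM final) for 23.5 h at 37 C. Viability was read in the same well by CellTiter-Fluor.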

[25] = test system: thyroid hormone receptor (rat, GH3 cells); assay: qHTS assay to identify small molecule agonists of the thyroid receptor (TR) signaling pathway (AID 743066; calls by dose curve)
[26] = qHTS assay to identify small molecule antagonists of the estrogen receptor alpha (ER-alpha) signaling pathway using the BG1 cell line - cell viability counter screen (AID 743081);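 further: compound given together with 17beta-estradiol as the ER stimulus; nearly all actives have a fitted effect of over 45% in size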; further: potency means the concentration at half of the fitted maximal effect
[27] = molecular target: Acetylcholinesterase (Homo sapiens) (UniProt P22303); assay: Acetylcholinesterase (AChE) small molecule antagonists: enzyme-based qHTS assay with human liver microsomes (AID 1347399; calls by dose curve; further: nearly all actives have a fitted effect of over 60% in size); conditions: Potency: qHTS inhibition; outcome: qHTS inhibition
How it was run: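 Recombinant human AChE (50 mU/mL in the enzyme mix) and human liver microsomes (0.25 mg/mL final) were preincubated with compound and NADPH (0.25 mg/mL final) for 30 min at 37 C. Acetylthiocholine/DTNB was then added; thiocholine was read colorimetrically after 10 min at room temperature.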

[28] = molecular target: Acetylcholinesterase (Homo sapiens) (UniProt P22303); assay: Acetylcholinesterase (AChE) small molecule antagonists: fluorescence cell-based qHTS assay (AID 1347398; calls by dose curve; further: nearly all actives have a fitted effect of over 50% in size); conditions: Potency: AChE activity; outcome: AChE activity
How it was run: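 Read-out is Thiolite Green fluorescence at Ex/Em = 490/520 nm, formed by reaction with thiocholine released when cellular AChE in SH-SY5Y cells hydrolyzes acetylthiocholine. Compounds were preincubated 30 min at 37 C before substrate.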

[29] = qHTS assay for small molecule disruptors of the mitochondrial membrane potential (AID 720635)
How it was run: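 Mitochondrial membrane potential tracked with Mito-MPS dye, red aggregates (ex 540/em 590 nm) against green monomers (ex 490/em 535 nm). Compound treatment 1 hr at 37C, dye 30 min in HepG2.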

[30] = molecular target: Glucocorticoid receptor (Homo sapiens) (UniProt P04150); assay: qHTS assay to identify small molecule agonists of the glucocorticoid receptor (GR) signaling pathway (AID 720691; active means well fitted activation curve with a large enough effect in the signal ratio in the repeat runs, not every such curve was filed as active; the % refers to the signal ratio)
How it was run: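 Reporter read-out: fluorescence intensity following 2 h room-temperature LiveBLAzer B/G FRET substrate loading. Prior step: GR-bla HeLa cells held 4 h, then treated 18 h at 37 C.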

[31] = molecular target: Glucocorticoid receptor (Homo sapiens) (UniProt P04150); assay: qHTS assay to identify small molecule antagonists of the glucocorticoid receptor (GR) signaling pathway (AID 720692; active means well fitted inhibition curve with a large enough effect in the signal ratio in the repeat runs, not every such curve was filed as active; the % refers to the signal ratio)
How it was run: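 Dexamethasone (5 nM final) stimulated a stably integrated GRE-beta-lactamase reporter in HeLa cells during 18 h co-incubation with compounds; signal was quantified as fluorescence intensity of B/G FRET substrate after 2 h.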

[32] = molecular target: Estrogen receptor (Homo sapiens) (UniProt P03372); assay: qHTS assay to identify small molecule antagonists of the estrogen receptor alpha (ER-alpha) signaling pathway (AID 743069; active means well fitted curve in the direction sought with a large enough effect in the signal ratio in the repeat runs, not every such curve was filed as active; the % refers to the signal ratio)
How it was run: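 ER-alpha-UAS-bla GripTite HEK293 line; 2% charcoal-stripped FBS overnight; plated, 4 hr 37C/5% CO2; cpd in DMSO + 17beta-estradiol, 18 hr 37C; LiveBLAzer B/G FRET substrate 2 hr RT; fluorescence intensity.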

[33] = molecular target: Estrogen receptor (Homo sapiens) (UniProt P03372); assay: qHTS assay to identify small molecule agonists of the estrogen receptor alpha (ER-alpha) signaling pathway (AID 743075; calls by dose curve;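 further: HEK293 GripTite cells with ER-alpha and UAS-driven beta-lactamase reporter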)
[34] = molecular target: Estrogen receptor (Homo sapiens) (UniProt P03372); assay: qHTS assay to identify small molecule agonists of the estrogen receptor alpha (ER-alpha) signaling pathway using the BG1 cell line (AID 743079); further: nearly all actives have a fitted effect of over 20% in size
[35] = qHTS assay to identify small molecule antagonists of the estrogen receptor alpha (ER-alpha) signaling pathway using the BG1 cell line (AID 743080; calls by dose curve;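 further: BG1 cells stimulated with 17beta-estradiol alongside compound; series mostly up to about 70 µM; nearly all actives have a fitted effect of over 25% in size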)
How it was run: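 Quantitative HTS on the Tox21 10K library: BG1 cells with endogenous ER-alpha and ERE-luciferase reporter, 17beta-estradiol stimulation, 21.5 h compound exposure, luminescence endpoint with parallel fluorescence cytotoxicity counter-read.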

Aromatase (Homo sapiens) = Aromatase (Homo sapiens) (UniProt P11511); assay: qHTS assay to identify aromatase inhibitors (AID 743083); further: series mostly up to about 70 µM; nearly all actives have a fitted effect of over 55% in size
[36] = qHTS assay to identify aromatase inhibitors - cell viability counter screen (AID 743084)
[37] = molecular target: Aryl hydrocarbon receptor (Homo sapiens) (UniProt P35869); assay: qHTS assay to identify small molecule that activate the aryl hydrocarbon receptor (AhR) signaling pathway (AID 743085);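 further: HG2L7.5c1 human HepG2 liver cells with stably integrated DRE-driven firefly reporter; series mostly up to about 70 µM; nearly all actives have a fitted effect of over 15% in size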
How it was run: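 Cell line HG2L7.5c1 (human hepatoma, 20× DRE-luc). Plated, 5 h 37C, compound/DMSO added, 24 h 37C. CellTiter-Fluor 30 min 37C → fluorescence; then ONE-Glo 30 min RT → luminescence.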

[38] = qHTS assay to identify small molecule that activate the aryl hydrocarbon receptor (AhR) signaling pathway - cell viability counter screen (AID 743086);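 further: HepG2 liver cells carrying the AhR DRE luciferase reporter; series mostly up to about 70 µM; nearly all actives have a fitted effect of over 45% in size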
How it was run: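 Cytotoxicity counter screen: CellTiter-Fluor signal (30 min, 37 C) in 4000 HepG2 cells/well carrying the DRE-luciferase reporter, following 24 h compound exposure at 37 C.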

[39] = qHTS assay to identify small molecule antagonists of the estrogen receptor alpha (ER-alpha) signaling pathway - cell viability counter screen (AID 743074; calls by dose curve)

Measured: Potency

Chain of Acetylcholinesterase (Homo sapiens) (P22303 whole entry, looked up): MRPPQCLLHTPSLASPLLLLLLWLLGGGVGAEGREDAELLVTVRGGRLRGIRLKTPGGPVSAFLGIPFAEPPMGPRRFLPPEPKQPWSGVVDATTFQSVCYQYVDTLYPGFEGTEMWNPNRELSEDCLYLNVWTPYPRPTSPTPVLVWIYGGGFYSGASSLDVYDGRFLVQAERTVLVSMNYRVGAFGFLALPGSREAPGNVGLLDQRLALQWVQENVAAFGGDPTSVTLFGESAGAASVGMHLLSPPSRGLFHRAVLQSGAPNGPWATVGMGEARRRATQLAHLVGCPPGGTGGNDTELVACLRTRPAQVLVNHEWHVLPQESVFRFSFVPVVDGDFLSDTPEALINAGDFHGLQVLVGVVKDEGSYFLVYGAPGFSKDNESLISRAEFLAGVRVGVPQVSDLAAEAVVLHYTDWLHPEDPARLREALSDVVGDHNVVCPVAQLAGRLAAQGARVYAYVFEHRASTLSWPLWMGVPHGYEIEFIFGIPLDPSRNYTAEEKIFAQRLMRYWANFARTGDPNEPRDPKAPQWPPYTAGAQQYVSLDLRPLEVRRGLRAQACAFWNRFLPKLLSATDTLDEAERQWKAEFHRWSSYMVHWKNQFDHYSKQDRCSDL
Chain of Estrogen receptor (Homo sapiens) (P03372 whole entry, looked up): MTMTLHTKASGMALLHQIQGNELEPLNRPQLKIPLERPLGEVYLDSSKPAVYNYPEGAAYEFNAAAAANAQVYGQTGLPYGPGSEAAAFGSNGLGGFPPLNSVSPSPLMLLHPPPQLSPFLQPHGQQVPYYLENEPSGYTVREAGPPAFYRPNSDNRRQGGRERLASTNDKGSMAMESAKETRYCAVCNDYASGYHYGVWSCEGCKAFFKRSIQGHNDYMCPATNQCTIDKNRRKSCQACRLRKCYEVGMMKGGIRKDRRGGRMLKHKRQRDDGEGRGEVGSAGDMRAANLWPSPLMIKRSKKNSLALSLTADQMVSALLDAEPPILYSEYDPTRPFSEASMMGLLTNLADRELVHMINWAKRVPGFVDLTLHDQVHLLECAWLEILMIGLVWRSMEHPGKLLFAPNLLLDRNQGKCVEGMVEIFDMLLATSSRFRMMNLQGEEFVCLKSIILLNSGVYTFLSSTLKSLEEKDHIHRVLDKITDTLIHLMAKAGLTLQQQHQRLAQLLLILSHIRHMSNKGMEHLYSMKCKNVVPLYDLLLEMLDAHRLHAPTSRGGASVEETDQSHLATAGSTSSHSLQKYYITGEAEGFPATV
Chain of Glucocorticoid receptor (Homo sapiens) (P04150 whole entry, looked up): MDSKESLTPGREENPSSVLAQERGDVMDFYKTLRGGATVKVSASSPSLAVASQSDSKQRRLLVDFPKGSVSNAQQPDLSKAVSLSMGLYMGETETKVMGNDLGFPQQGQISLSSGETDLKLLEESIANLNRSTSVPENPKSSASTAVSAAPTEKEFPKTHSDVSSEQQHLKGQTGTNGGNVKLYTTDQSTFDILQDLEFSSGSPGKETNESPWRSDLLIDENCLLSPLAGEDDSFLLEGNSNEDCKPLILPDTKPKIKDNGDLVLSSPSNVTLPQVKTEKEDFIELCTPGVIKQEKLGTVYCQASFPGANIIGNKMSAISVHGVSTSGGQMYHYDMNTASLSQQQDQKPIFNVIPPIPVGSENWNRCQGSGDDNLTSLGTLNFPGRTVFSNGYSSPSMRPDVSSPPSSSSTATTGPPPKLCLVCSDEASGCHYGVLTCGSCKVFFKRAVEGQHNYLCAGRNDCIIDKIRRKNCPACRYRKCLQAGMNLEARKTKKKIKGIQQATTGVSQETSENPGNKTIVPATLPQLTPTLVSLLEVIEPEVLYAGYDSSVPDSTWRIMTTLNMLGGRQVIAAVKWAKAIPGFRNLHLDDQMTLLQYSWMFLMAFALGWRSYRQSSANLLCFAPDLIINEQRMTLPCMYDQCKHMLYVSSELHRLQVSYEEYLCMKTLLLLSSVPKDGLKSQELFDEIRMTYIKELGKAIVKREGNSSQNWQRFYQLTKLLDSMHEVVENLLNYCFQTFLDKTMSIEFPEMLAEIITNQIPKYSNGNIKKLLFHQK
Chain of Aromatase (Homo sapiens) (P11511 whole entry, looked up): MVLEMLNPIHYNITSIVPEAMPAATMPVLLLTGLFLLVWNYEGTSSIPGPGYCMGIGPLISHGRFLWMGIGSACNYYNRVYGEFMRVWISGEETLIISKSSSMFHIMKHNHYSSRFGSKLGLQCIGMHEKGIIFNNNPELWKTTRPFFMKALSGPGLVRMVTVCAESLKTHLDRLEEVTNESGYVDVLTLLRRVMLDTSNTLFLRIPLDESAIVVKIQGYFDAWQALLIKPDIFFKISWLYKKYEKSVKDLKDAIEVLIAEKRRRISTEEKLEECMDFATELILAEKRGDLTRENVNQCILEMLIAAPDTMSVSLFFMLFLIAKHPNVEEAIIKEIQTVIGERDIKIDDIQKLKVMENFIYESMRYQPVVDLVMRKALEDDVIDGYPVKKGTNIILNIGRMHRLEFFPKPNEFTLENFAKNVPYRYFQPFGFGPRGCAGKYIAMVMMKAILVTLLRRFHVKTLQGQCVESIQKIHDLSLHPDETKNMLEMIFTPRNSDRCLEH
Chain of Aryl hydrocarbon receptor (Homo sapiens) (P35869 whole entry, looked up): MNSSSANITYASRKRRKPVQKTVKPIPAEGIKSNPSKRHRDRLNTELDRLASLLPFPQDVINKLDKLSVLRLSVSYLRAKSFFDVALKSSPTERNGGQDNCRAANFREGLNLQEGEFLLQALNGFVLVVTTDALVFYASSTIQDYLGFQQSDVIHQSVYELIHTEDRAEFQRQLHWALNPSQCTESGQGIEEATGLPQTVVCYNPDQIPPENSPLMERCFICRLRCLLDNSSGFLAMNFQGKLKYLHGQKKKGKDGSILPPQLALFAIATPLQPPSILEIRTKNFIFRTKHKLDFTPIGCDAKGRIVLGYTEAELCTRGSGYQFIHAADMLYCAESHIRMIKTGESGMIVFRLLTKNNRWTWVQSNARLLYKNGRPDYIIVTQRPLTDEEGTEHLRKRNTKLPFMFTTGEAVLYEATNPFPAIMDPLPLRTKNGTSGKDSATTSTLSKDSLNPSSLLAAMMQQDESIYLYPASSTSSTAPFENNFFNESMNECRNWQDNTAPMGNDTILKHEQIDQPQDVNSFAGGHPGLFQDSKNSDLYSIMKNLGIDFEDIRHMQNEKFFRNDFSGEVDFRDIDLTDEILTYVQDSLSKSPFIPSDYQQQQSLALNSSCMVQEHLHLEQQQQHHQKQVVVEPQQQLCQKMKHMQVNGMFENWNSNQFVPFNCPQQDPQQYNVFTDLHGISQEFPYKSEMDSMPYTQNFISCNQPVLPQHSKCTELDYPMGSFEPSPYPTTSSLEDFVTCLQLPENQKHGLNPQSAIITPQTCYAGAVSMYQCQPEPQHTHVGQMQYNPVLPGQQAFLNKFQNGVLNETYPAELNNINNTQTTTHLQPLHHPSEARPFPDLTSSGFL

CCC(=O)O[C@](Cc1ccccc1)(c1ccccc1)[C@H](C)CN(C)C
active: [18] 38 µM | [19] 60.3 µM | [20] 67.6 µM | [23] 26.9 µM | [24] 53.7 µM
not listed: [27] | [28] | [29] | [30] | [31] | [32] | [33] | [34] | [35] | Aromatase (Homo sapiens) | [36] | [37] | [38] | [39]
inactive: all other assays above

N=C1N=C(N)c2cc3ccccc3cc21
inactive: [27]

O=C1OC(=O)c2cc(Oc3ccc4c(c3)C(=O)OC4=O)ccc21
inactive: [28] | [27]

Cc1ccc2c(c1)[C@]13CCCC[C@@H]1[C@H](C2)N(C)CC3
active: [18] 26.6 µM
not listed: [1] | [19] | [20] | [24] | [26] | [27] | [28] | [39]
inactive: all other assays above

COc1cc(C[C@H](C)N)c(OC)cc1Br
active: [18] 70.4 µM | [19] 62.7 µM | [20] 70.4 µM | [23] 70.4 µM | [24] 31.4 µM | [26] 15.8 µM
not listed: [22] | [27] | [28] | [29] | [30] | [31] | Aromatase (Homo sapiens) | [36] | [37] | [38]
inactive: all other assays above
